From PubChem BioAssay

Each molecule was assayed on XIP peptide (Xip251-270) (assay: small-molecule binders of XIP peptide, primary screen, biochemical, small-molecule microarray, fluorescence 635/667 nm, 0.5 µg/mL protein (AID 1183)). Conditions: small-molecule microarray binding, fluorescence 635 nm; higher = more signal.

Row | Structure (SMILES) | composite z-score
1 | NC(=O)[C@@]1(Cc2ccccc2)COC(c2ccc(OCCCO)cc2)=N1 | -0.959
2 | CCOC(=O)C[C@H]1[C@H](OC(=O)c2ccc(C(=O)c3ccccc3)cc2)[C@@H](NC(=O)c2ccc3ccccc3n2)c2cc(OCCCO)ccc2N1C(=O)Cc1ccc(OC)cc1 | -0.219
3 | COC(=O)[C@@H]1N=C(c2ccc(OCCCO)cc2)O[C@@H]1c1ccccc1 | 0.759
4 | CCOc1cc(C(O)C2C=CC3C(=O)NC(=O)C3N2Nc2ccc(Cl)cc2Cl)ccc1O (stereo not given) | 0.966
5 | CCOC(=O)C=Cc1cccc(C)c1O | 0.159
6 | COC(=O)[C@@]1(Cc2ccc(OC)cc2)[C@H]2c3cc(C(=O)N4CCCC4)n(CCO)c3C[C@H]2CN1C(=O)c1ccccc1 | 0.643
7 | CC1=C2[C@@H](CCc3ccccc3)OB(O)C[C@@H]2[C@@H]2C(=O)N(Cc3ccccc3)C(=O)[C@@H]2C1 | 0.629
8 | C=CC[C@@H](OC(=O)Nc1ccc(SC)cc1)c1ccc(O)c(F)c1 | 0.257
9 | COCCCNC(=O)[C@@]1(CCC(=O)OC(C)(C)C)N=C(c2ccc(OCCCO)cc2)O[C@H]1c1ccccc1N=[N+]=[N-] | 0.476
10 | CCOC(=O)C[C@H]1[C@H](OC(=O)c2cc3ccccc3oc2=O)[C@@H](NC(=O)CC(C)C)c2cc(OCCCO)ccc2N1C(=O)c1ccc2ccccc2n1 | 0.46
11 | Cc1ccc(C(C)CC(O)C2C=CC3C(=O)N(c4ccccc4)C(=O)C3N2Nc2ccccc2)o1 (stereo not given) | 0.518
12 | CN(C)c1ccc(C(O)C2C=CC3C(=O)NC(=O)C3N2Nc2ccccn2)cc1 (stereo not given) | -0.0515
13 | CCCCN1CC=CC23O[C@@H]4/C=C\CCCOC(=O)C4[C@H]2C(=O)N(CCO)[C@@H]3C1=O (stereo not given in full) | 0.157
14 | COc1ccc([Si](C)(C)[C@@H]2[C@@H](CCO)O[C@]3(C(=O)N(Cc4ccccc4)c4ccc(N5C(=O)c6cccc7cccc5c67)cc43)[C@H]2C)cc1 | 0.541
15 | Oc1ccc2cc[n+](Cc3cc4c(cc3Br)OCO4)cc2c1 | 0.135
16 | CCCNC(=O)[C@@H]1c2ccccc2C(=O)N(Cc2ccc(OC(F)(F)F)cc2)[C@H]1c1ccc(CO)cc1 | 0.835
17 | COCCOC(=O)N1C(=O)[C@@]2(c3cc(C#CC4=CCCCC4)ccc31)[C@H](c1ccccc1OCCO)N1[C@H](c3ccccc3)[C@H](c3ccccc3)OC(=O)[C@H]1[C@@H]2C(=O)NC[C@H](O)c1ccccc1 | 0.742
18 | O=C1N(CCS(=O)(=O)c2ccccc2)c2ccccc2[C@H]2OC(c3ccc(OCCCO)cc3)=N[C@@]12Cc1ccccc1 | 0.832

Row | Structure (SMILES) | composite z-score
19 | [N-]=[N+]=Nc1ccccc1C[C@]1(C(=O)NCCN2CCOCC2)COC(c2ccc(OCCCO)cc2)=N1 | 0.256
20 | C=CC[C@@]1(C(=O)NCCCOC)N=C(c2ccc(OCCCO)cc2)O[C@@H]1c1ccccc1N=[N+]=[N-] | 0.516
21 | COC(=O)C1=CC(CCCO)=CC(c2ccc(CN3CCCC3)cc2)N(Cc2cccc(OC(F)(F)F)c2)C=C1C(=O)OC (stereo not given) | 0.677
22 | CCCC=C(CCC)[C@@H](NC(=O)c1cccs1)c1ccc(C(=O)OC)cc1 | 0.285
23 | CC1=C2[C@@H](CCc3ccccc3)OB(O)C[C@@H]2[C@@H]2C(=O)N(C)C(=O)[C@@H]2C1 | 0.472
24 | COCCOC(=O)N1C(=O)[C@@]2(c3cc(C#CC4(O)CCCCCC4)ccc31)[C@H](c1ccc(O)cc1)N1[C@H](c3ccccc3)[C@H](c3ccccc3)OC(=O)[C@H]1[C@@H]2C(=O)N1CCN(c2ncccn2)CC1 | 0.699
25 | COC(=O)[C@@]1(Cc2ccc(F)cc2)[C@H]2c3cc(C(=O)N(C)C)n(Cc4ccc(OC(F)(F)F)cc4)c3C[C@H]2CN1C(=O)c1ccccc1 | -0.133
26 | C=CCNC(=O)[C@H]1[C@@H]2C(=O)O[C@@H](c3ccccc3)[C@@H](c3ccccc3)N2[C@@H](c2ccccc2OCCO)[C@]12C(=O)N(C(=O)OCCOC)c1ccc(C#CC3(O)CCCCCC3)cc12 | 0.712
27 | C=C(COC)/C(=C/C[C@H](OC(=O)c1ccncc1)c1ccccc1OCCO)c1cc(C(=O)OC)ccc1OC | 0.12
28 | CC(C)c1ccc(NN2C(C(O)c3ccc(C#N)cc3)C=CC3C(=O)N(c4ccccc4)C(=O)C32)cc1 (stereo not given) | 0.752
29 | CC(C)NC(=O)[C@@]1(c2ccc([N+](=O)[O-])cc2)CC(=O)N(C2CCCCC2)[C@@H]1c1ccc(CO)cc1 | 0.786
30 | CCOC(=O)C[C@H]1[C@H](OC(=O)Cc2ccc3c(c2)OCO3)[C@@H](NC(=O)c2ccc3ccccc3n2)c2cc(OCCCO)ccc2N1C(=O)c1ccccc1 | 0.256
31 | O=c1cccc(-c2ccc([N+](=O)[O-])cc2)o1 | -0.163
32 | CC(C)N1C(=O)C[C@@](C(=O)O)(c2ccc([N+](=O)[O-])cc2)[C@H]1c1ccc(CO)cc1 | 0.916
33 | CCCCCCCCCC(O)C1C=CC2C(=O)N(c3ccccc3)C(=O)C2N1Nc1cc(OC)c(OC)c(OC)c1 (stereo not given) | 0.206
34 | COC(=O)[C@@]1(Cc2ccc(OC)cc2)[C@H]2c3cc(C(=O)N(C)C)n(Cc4ccc(C)o4)c3C[C@H]2CN1C(=O)c1ccccc1 | 0.0805
35 | [N-]=[N+]=Nc1ccccc1C[C@]1(C(=O)NCC(O)CO)COC(c2ccc(OCCCO)cc2)=N1 (stereo not given in full) | 0.106
